From PubChem BioAssay AID504832 (National Center for Advancing Translational Sciences (NCATS), 2011)
The campaign covered roughly 310,000 compounds. About 18,000 (5.8%) were called active. About 22% were inconclusive and are not listed. This is one part of a sample in which actives are shown more often than they occur. Calls follow the shape of the dose curve; as a rule, active = well fitted inhibition curve with a large enough effect; inconclusive = small, poorly fitted or top-dose-only effect, or another doubt; inactive = no such curve, though single readings can be large or run the other way.

assay: Primary qHTS for delayed death inhibitors of the malarial parasite plastid, 48 hour incubation; conditions: P. falciparum luciferase growth in erythrocytes; series mostly up to 28.7 µM; activity change, negative = inhibition: at the top concentration
Method in brief: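 Luminescence readout; reporter = integrated firefly luciferase in P. falciparum. RBC culture at 2% hematocrit, 0.1% parasitemia final, 37 C/5% CO2; decreased signal taken as growth inhibition.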
% is scaled to controls: 0 for no effect and ±100 for the full control effect; potency is read from the fitted curve at half-maximal effect.

Compound | activity change, negative = inhibition | Potency
O=C(COc1coc(CN2CCN(c3ccccc3F)CC2)cc1=O)N1CCc2ccccc21 | -10.4% (inactive) | 
O=C(N/N=C/c1ccccn1)c1cccnc1 | 8.24% (inactive) | 
CCN(CC)C(=O)N(CC)Cc1ccccc1 | 3.09% (inactive) | 
CCOC(=O)N1CCN(Cc2nnc(-c3ccccc3Cl)o2)CC1 | 0.496% (inactive) | 
Cc1ccc(S(=O)(=O)NCCCn2ccnc2)cc1C(=O)NC(C)C | 16.4% (inactive) | 
COc1ccccc1NC(=O)C1CCN(C(=O)c2ccc(C(C)(C)C)cc2)CC1 | -1.27% (inactive) | 
COc1ccc(NC(=O)C2=CC(c3ccc(OC)c(OC)c3)=NS(=O)(=O)N2C)cc1 |  | 14.7 µM (active)
Brc1ccc(Nc2c3c(nc4ncnn24)CCC3)cc1 |  | 0.586 µM (active)
CCCc1nnc(NC(=O)CCC(=O)N2CCN(S(=O)(=O)c3ccc(OC)cc3)CC2)s1 | -11.4% (inactive) | 
CCCn1nc(NS(=O)(=O)c2ccccc2)c2cc3cc(C)ccc3nc21 | 8.29% (inactive) | 
O=C(NCCCN1CCOCC1)c1cc(-c2ccccc2F)no1 | 36.9% (inactive) | 
Cc1ccc(Cn2c(SCC(=O)N/N=C/c3ccccc3OCC(=O)O)nc3ccccc32)cc1 | 7.08% (inactive) | 
C[n+]1ccc(/C=C/c2c[nH]c3ccccc23)cc1 |  | 0.738 µM (active)
CC(=O)NC(CC(=O)Nc1nc(-c2ccccc2)c(C(C)=O)s1)c1ccccc1 (stereo not given) | -5.25% (inactive) | 
CCOc1ccc(CN(Cc2ccco2)C(c2cccs2)c2nnnn2C(C)(C)C)cc1 (stereo not given) |  | 3.29 µM (active)
CCCCNC(=O)c1c[nH]c2ccc(S(=O)(=O)Nc3ccc(OCC)cc3)cc2c1=O | -11.5% (inactive) | 
O=C(CN1C(=O)c2cccc3cccc(c23)C1=O)N1CCCCC1 | -23.4% (inactive) | 
CCOC(=O)C1(Cc2cccc(OC)c2)CCN(Cc2csc(C(C)=O)c2)CC1 | -14.8% (inactive) | 
O=C1CSc2ccc(S(=O)(=O)NCc3ccccc3)cc2N1 | 18.8% (inactive) | 
COCCCNC(=O)Cc1ccc(-n2c(C)nc3cccnc32)cc1 | 5.36% (inactive) | 
CCCCN(C)CCC(=O)Nc1ccc(Cl)cc1 | -3.3% (inactive) | 
COC(=O)c1ccc(N2CCOCC2)c(NC(=O)c2ccc(Br)o2)c1 | 2.02% (inactive) | 
CCCc1ccc(OCC(O)CN2CCN(CCO)CC2)cc1 (stereo not given) | 5.68% (inactive) | 
CC1CCCN(S(=O)(=O)c2ccc(N(C(=O)c3cnccn3)C(C(=O)NC3CCCCC3)c3cccs3)cc2)C1 (stereo not given) |  | 11.7 µM (active)
Cc1ccccc1N1CCN(S(=O)(=O)c2ccc3ccccc3c2)CC1 | 15.2% (inactive) | 
O=C(NCCCN1CCCC1=O)c1ccc(S(=O)(=O)Nc2ccccc2)cc1 | -8.62% (inactive) | 
CCN(C(=O)CSc1ncnc2c1cnn2-c1ccccc1)C1CCS(=O)(=O)C1 (stereo not given) | 8.95% (inactive) | 

Compound | activity change, negative = inhibition | Potency
O=C(Nc1ccc(Cl)cc1)c1cccc(OC(=S)N2CCOCC2)c1 | 6.9% (inactive) | 
Cc1ccc(S(=O)(=O)N2CCOCC2)cc1NC(=O)COC(=O)c1cnccn1 | 10.8% (inactive) | 
CC(=O)N1CCN(CC(C)(C)NS(=O)(=O)c2ccc(C)cc2)CC1 | 6.55% (inactive) | 
O=C(O)c1ccccc1CSc1nc2ccccc2s1 | 46.1% (inactive) | 
COc1ccc(S(=O)(=O)N2CCC(C(=O)N3CCc4ccccc4C3)CC2)cc1OC | -23.1% (inactive) | 
CC(C)(C)NC(=O)NC(=O)COC(=O)C1c2ccccc2Oc2ccccc21 | 2.8% (inactive) | 
Cc1ccc2nc(SCC(=O)Nc3cccc4ccccc34)nc(=O)n2c1 | -6.05% (inactive) | 
O=C(CN1C(=O)CCC1=O)Nc1ccc(S(=O)(=O)N2CCOCC2)cc1 | -3.85% (inactive) | 
CC(=O)Nc1ccc(CN2CCC(Oc3ccc(C(=O)N4CCCC4)cc3)CC2)cc1 | 50.1% (inactive) | 
CCN(CC)S(=O)(=O)c1ccc2[nH]cc(C(=O)NCCc3ccccc3)c(=O)c2c1 |  | 13.1 µM (active)
CCNC(=O)CN(c1ccc(C)cc1)S(=O)(=O)c1ccc(SC)cc1 | -15.6% (inactive) | 
C/C(CC(=O)NCc1ccc(Cl)cc1)=N\NC(=O)COc1ccc(C)cc1Br | 30.4% (inactive) | 
CCS(=O)(=O)N1CCN(C(=O)c2cccs2)CC1 | 9.32% (inactive) | 
CCOC(=O)C1(CCOC)CCN(Cc2cc3ccccc3s2)CC1 | 37.1% (inactive) | 
Cc1ccnc(N2CCCC(C(=O)Nc3cc(F)ccc3C)C2)n1 (stereo not given) | 3.36% (inactive) | 
CC(OC(=O)c1cc2ccccc2o1)C(=O)Nc1ccc(N2CCOCC2)cc1 (stereo not given) | -9.79% (inactive) | 
CCN(CC)C(=O)CC(c1ccc2c(c1)OCO2)c1c(OC)cc(OC)c2c(-c3ccccc3)cc(=O)oc12 (stereo not given) |  | 11.7 µM (active)
CC(C)(C)NC(=O)C(c1ccco1)N(Cc1ccc2c(c1)OCO2)C(=O)Cn1nnc2ccccc21 (stereo not given) |  | 8.28 µM (active)
COC(=O)C1(C)NC(c2ccc(C)cc2)C2C(=O)N(c3ccc(F)cc3)C(=O)C21 (stereo not given) | 8.12% (inactive) | 
CN(C)/N=C/c1cn(-c2ccccc2)nc1-c1cccnc1 | 6.39% (inactive) | 
CCCCC(=O)Nc1ccc(C(=O)Nc2cc(C(F)(F)F)ccc2Cl)cc1 | -22.2% (inactive) | 
COc1ccc(C(CC(=O)N2CCN(c3ccccc3)CC2)c2c(O)cc(OC)cc2OC)cc1 (stereo not given) |  | 10.4 µM (active)
CCOc1cc(NC(=O)c2ccccc2C(=O)O)c(OCC)cc1NC(=O)c1ccccc1F |  | 4.15 µM (active)
COC(=O)c1ccc(S(=O)(=O)N2CCc3ccccc3C2)cc1 | 18.3% (inactive) | 
CC(=O)c1c(C)[nH]c(C(=O)OCC(=O)Nc2c(C)cccc2C)c1C | -25.1% (inactive) | 
COC(=O)c1c(NC(=O)c2ccccc2F)sc2c1C(C(=O)OC)CC2 (stereo not given) | 12.9% (inactive) | 
O=S(=O)(O)Oc1c[nH]c2ccccc12 |  | 7.38 µM (active)

Compound | activity change, negative = inhibition | Potency
Cc1ccc(-n2ncc(C(=O)NC3CC3)c2C2CCN(C(=O)OC(C)(C)C)CC2)c(C)c1 |  | 10.4 µM (active)
Cn1c(SCC(=O)N2CCOCC2)nnc1-c1ccc2ncccc2c1 | 17% (inactive) | 
O=C(CN1C(=O)NC2(CCCCC2)C1=O)N1CCN(C(=O)c2cccs2)CC1 | 3.33% (inactive) | 
COc1ccc(CC(=O)N/N=C(\C)c2ccccn2)cc1 |  | 3.29 µM (active)
CCOC(=O)CC1C(=O)NCCN1c1nc2c(C)cccn2c(=O)c1/C=C1\SC(=S)N(C(C)CC)C1=O (stereo not given) |  | 8.28 µM (active)
CC[C@H]1CN2CCc3cc(OC)c(OC)cc3[C@@H]2C[C@@H]1C[C@H]1NCCc2cc(OC)c(OC)cc21 |  | 0.0828 µM (active)
C=CCOc1cccc(CNn2cn[nH]c2=S)c1 | 1.4% (inactive) | 
O=C(CN1C(=O)NC2(CCCC2)C1=O)OCCOc1ccc(F)cc1 | 80.6% (inactive) | 
O=C(Nc1sc2c(c1C(=O)O)CCC2)c1ccccc1F | 50.4% (inactive) | 
COc1ccc(CNC(=O)CNC(=O)c2sc3ccccc3c2Cl)cc1OC | 5.71% (inactive) | 
O=C(CSc1nc2ccccc2[nH]1)N/N=C/C=C\c1ccccc1[N+](=O)[O-] | 7.14% (inactive) | 
Cc1cccnc1CCNC(=O)C1CCC(=O)N(Cc2cccc(F)c2)C1 (stereo not given) | 7.78% (inactive) | 
COCCn1c(C)cc(C(=O)CSc2nnc(C3CC3)n2C2CC2)c1C | -10.4% (inactive) | 
O=S(=O)(c1ccc2c(c1)OCCO2)N1CCc2ccccc21 | -4.28% (inactive) | 
CCOc1ccc(C(=O)CCN2CCOCC2)cc1 | -9.9% (inactive) | 
Cc1[nH]c2ccccc2c1CCN(Cc1cccs1)C(=S)NC(C)(C)C | -11.3% (inactive) | 
Cc1cccnc1NC(=O)Cn1c(=O)oc2ccccc21 | -5.88% (inactive) | 
Cc1c(C)n2c(SCC(=O)NC3CCCC3)nnc2[nH]c1=O | -5.51% (inactive) | 
Cc1cc(C)cc(C(=O)N(CCc2ccccc2)C2=CC3CCC(C2)N3C)c1 (stereo not given) |  | 11.7 µM (active)
COC(=O)c1ccc(NC(=O)CSc2nc(N)c(NC(=O)c3ccc(Br)o3)c(=O)[nH]2)cc1 | 3.29% (inactive) | 
COc1ccc(OCC(=O)Nc2cc(C)c(Cl)cc2OC)c([N+](=O)[O-])c1 | 36% (inactive) | 
COc1ccc(S(=O)(=O)N2CCC(C(=O)N3CCOCC3)CC2)cc1OC | 4.87% (inactive) | 
c1ccc(C2CNCc3c2ccc2ccccc32)cc1 (stereo not given) |  | 10.4 µM (active)
Cc1ccc(-c2noc(C3CCCN(C(=O)c4cccc(Cl)c4)C3)n2)o1 (stereo not given) | 100% (inactive) | 
CCN(CC)CCCNC(=O)c1c(O)c2cc(F)cc3c2n(c1=O)C(C)CC3 (stereo not given) | 0% (inactive) | 
CCCCCCCCCCCCN1C(=O)CSC1c1cccnc1 (stereo not given) |  | 1.85 µM (active)
Fc1ccc2[nH]c3c(N4CCSCC4)ncnc3c2c1 |  | 4.65 µM (active)

Compound | activity change, negative = inhibition | Potency
C[C@H](NC(=O)OC(C)(C)C)c1nnc(SCC(=O)Nc2ccc(Br)cc2)o1 | -5.28% (inactive) | 
CN1CN(C)c2ccc([N+](=O)[O-])c3cccc1c23 | 34.5% (inactive) | 
Cc1ccc(S(=O)(=O)N2CCN=C2SCc2c(F)cccc2Cl)cc1 | -16.6% (inactive) | 
O=C(NC1CCC(O)CC1)c1ccccc1OCc1ccc(F)cc1 (stereo not given) | -10.5% (inactive) | 
O=C(CCC(=O)c1ccccc1)NCc1cccc(C(F)(F)F)c1 | -13.6% (inactive) | 
Cc1ccc(S(=O)(=O)N(C)CC(=O)NCCc2c[nH]c3ccccc23)cc1 | 0% (inactive) | 
O=C(CN1C2=NCCN2c2ccccc21)c1cccs1 | -21.3% (inactive) | 
COc1ccc(NC(=O)c2cccc(Cl)c2)c[n+]1[O-] | -14.8% (inactive) | 
CC(=O)Oc1ccc(N(C(C)=O)S(=O)(=O)c2ccc3ccccc3c2)cc1Br | -12.8% (inactive) | 
CC1(C(=O)OCC(=O)Nc2ncc(Cl)cc2Cl)CC1(Cl)Cl (stereo not given) | 1.62% (inactive) | 
CN(C)S(=O)(=O)c1ccc(C(=O)NCCN=C2NS(=O)(=O)c3ccccc32)cc1 | 1.74% (inactive) | 
CCn1nc(C)c(CNC(=O)C2CCC(=O)N(Cc3cccc(F)c3)C2)c1C (stereo not given) | 30.1% (inactive) | 
C=CCn1c(SCC(=O)NC(=O)Cc2ccccc2)nc2ccccc2c1=O | 0.645% (inactive) | 
O=C1C(=O)N(CCN2CCOCC2)C(c2cccc(Cl)c2)/C1=C(/O)c1ccc2c(c1)OCO2 (stereo not given) | 79.2% (inactive) | 
CCOC(=O)c1[nH]c2c(c1-c1ccccc1)C(=O)CC(c1ccc(Cl)cc1)C2 (stereo not given) | 22.1% (inactive) | 
Cc1ccc(S(=O)(=O)N2CCCCC2)cc1C(=O)N(C)CC(=O)Nc1cccc(F)c1 | 0.872% (inactive) | 
CCOC(=O)c1ccccc1NC(=O)COC(=O)CCC(=O)N1CCOCC1 | 46.9% (inactive) | 
CC(=O)Nc1cccc(-c2csc(Nc3cccc(C)n3)n2)c1 | 286% (inactive) | 
Cc1nc(NC(=O)c2cccc(Cl)c2)sc1-c1csc(Nc2cccc(Cl)c2)n1 |  | 8.28 µM (active)
O=C(COC(=O)c1ccccc1Cl)NC1CCCCCCC1 | 16.5% (inactive) | 
Cc1ccc(/C=N/NC(=O)C2=NNC(c3ccccc3)(c3ccccc3)C2)c(O)c1 |  | 4.15 µM (active)
CC1c2nc3ccccc3n2C(CC(=O)NCCCN2CCOCC2)C(=O)N1Cc1ccccc1 (stereo not given) | 20.1% (inactive) | 
CCOc1ccc(NC(=O)c2cccc3c2C(=O)N(CC2CCCO2)C3)cc1 (stereo not given) | -3.69% (inactive) | 
O=C1CC(c2cccc(Br)c2)C2=C(CCCC2=O)N1 (stereo not given) | 5.31% (inactive) | 
